Bioassay records as filed in PubChem BioAssay.
A selection follows.
aSyn 5UTR act: Activators via SNCA 5'UTR binding, MLPCN; activity score, % (tested at 7.5 µM), hits read low; AID 1814, 2009; 7.1% of 300,000 active; alpha-synuclein 5'UTR reporter, activators screen; in the data active = activity score below about -60%
* hit, by the source's call.

SMILES	aSyn 5UTR act
CCc1ccc(C2C(=O)c3ccccc3C2=O)cc1	-74*
CC(=O)Nc1ccc(Oc2nc(-c3ccccn3)nc3ccccc23)cc1	-115*
CN(C(=O)/C=C/c1ccccc1)C1CCCCC1	-98*
COc1cc(/C=C/c2noc(-c3ccccc3O)n2)ccc1OC(C)=O	-130*
Cc1cc(N2CCN(C)CC2)nc2ccc(NC(=S)N3CCCCC3)cc12	-85*
C/C(=N/NC(=O)c1cccs1)c1ccc(N2CCOCC2)cc1	-66*
Cn1c(SCC(=O)c2ccccc2)nnc1-c1cccs1	-102*
COc1ccc(-c2noc(CSc3ccccc3)n2)cc1OC	-114*
O=C(NCc1ccccc1)C1=C[C@@H](c2csc3ccccc23)C[C@@H](OCCCCO)O1	95
CC1=C(C(=O)Nc2ccccn2)C(c2ccc(Cl)cc2)NC(=S)N1 (stereo not drawn)	-122*
O=C(Nc1ccccc1)O[C@@H]1C[C@H]2CCC(=O)N3CC[C@@H](C1)[C@@H]23	-136*
CN1c2ccccc2Oc2nnc(N3CCN(Cc4ccccc4)CC3)cc21	-97*
COc1ccc(-n2cccc2/C=C2/NC(=O)N(c3cccc(Cl)c3)C2=O)cc1	-143*
O=C(COc1ccc2c(c1)OCO2)Nc1cccc(F)c1	-94*
Cn1cccc1C(=O)C(=O)Nc1ccc(F)c(F)c1	-176*
CCCCOC(=O)c1ccc(NC(=O)C2CCCO2)cc1 (stereo not drawn)	-75*
CCOc1ccc(NC(=S)NC(=O)c2c(Br)cnn2C)c([N+](=O)[O-])c1	-115*
CCOC(=O)c1ccc2[nH]c3c(c2c1)CCCC3	-124*
Oc1csc(Cc2nc(-c3ccc(-c4ccccc4)cc3)cs2)n1	-112*
COc1ccccc1NC(=S)NNC(=O)c1ccc(Cl)cc1Cl	-137*
CN(C)c1ccc(/C=N/NC(=O)c2ccco2)cc1	-78*
COc1ccc(N=C(C)C2=C(O)COC2=O)cc1	-93*
O=C(N/N=C/c1ccc(OC(=O)c2ccco2)cc1)c1ccccn1	-123*
COc1cc(CC(=O)OCC(=O)c2ccc3c(c2)OCCO3)cc(OC)c1OC	100
CC(=O)c1ccc(N=Nc2ccc(C)cc2)cc1	64
SMILES	aSyn 5UTR act
CSc1nsc(N/N=C/c2ccc3c(c2)OCO3)c1C#N	-231*
CCOc1ccc(/C=N/n2c(C)nc3ccccc3c2=O)cc1	-67*
Brc1ccc(-c2noc(CCc3ccccc3)n2)o1	-119*
COC(=O)/C(C#N)=C1/C=Cc2ccccc2N1	-99*
COc1ccc(C(=O)/C=C/Nc2cc(C)on2)c(OC)c1	-72*
O=C(Nc1ccc2c(c1)OCO2)N1CCN(c2ccccc2)CC1	-195*
C=CCSc1nc2ccccc2n1C(=O)/C=C/c1cc(OC)c(OC)c(OC)c1	-172*
O=C(COc1ccccc1)NCCSCc1ccccc1Cl	-64*
COCOc1ccc(-c2cc(=O)c3c(O)cc(OCOC)cc3o2)cc1	-127*
CCCn1cnc2cc(NCc3cccs3)ccc21	-161*
CC(=O)Nc1cccc(C(=O)NCCc2ccco2)c1	-76*
C=Cc1cccc(NC(=O)COc2ccccc2)c1	-107*
O=C(NCc1ccccc1)C(=O)Nc1cccc(C(=O)O)c1	74
Brc1ccc(-c2ccc(/C=N/Nc3nc4ccccc4[nH]3)o2)cc1	-227*
COc1cccc(C2=CC(c3cccc(OC)c3OC)n3nnnc3N2)c1 (stereo not drawn)	-295*
COc1cccc2sc(N3CCN(C(=O)c4ccc([N+](=O)[O-])o4)CC3)nc12	-110*
C/C(Cl)=C/CSc1nn2c(=O)c3ccccc3nc2s1	-100*
CCOC(=O)c1ccc2nc(C)c(CCC(C)=O)c(Cl)c2c1	-108*
O=C(NC1CCCCC1)C(c1cccnc1)N(C(=O)CCl)c1cccc(Cl)c1 (stereo not drawn)	-81*
COc1cc2c(cc1NC(=O)C(C)Sc1cccc[n+]1[O-])oc1ccccc12 (stereo not drawn)	-241*
Cc1cc(C(=O)CSc2cccc[n+]2[O-])c(C)n1-c1ccc(Br)cc1	-150*
CCN(CC)Cc1c(O)ccc2c1O/C(=C\C=C\c1ccccc1)C2=O	-438*
Cc1cc(NC(=O)c2cccc(Br)c2)n[nH]1	-141*
CC(C)OCCCNc1ncnc2c1[nH]c1ccccc12	-178*
O=C(NC(=S)NCCO)c1sc2ccccc2c1Cl	-143*
SMILES	aSyn 5UTR act
N#Cc1cn(-c2ccccc2)nc1-c1cc2ccccc2oc1=O	-63*
CCN(CC)C(=S)SSC(=S)N(CC)CC	97
Cn1c(O)c(N=Nc2ccccc2[N+](=O)[O-])c2ccccc21	-65*
COc1ccc2cc(-c3nc4ccccc4n3C)c(=O)oc2c1	-209*
Cc1csc(NC(=O)c2cc3c(s2)CCCCC3)n1	92
Cc1cc(C(=O)COC(=O)C2=COCCO2)c(C)n1-c1cccc(F)c1	-156*
Cc1ccc(O)c(CNc2ccccn2)c1	-67*
O=C1S/C(=C\C=C\c2ccco2)C(=O)N1c1ccccc1	-217*
Cc1ccc(OCC(=O)N2CCCCC2)c(Br)c1	-125*
O=[N+]([O-])c1ccc2c(c1)nc1n2CCN(C2CCCCC2)C1	-127*
COc1ccc(C2=NN(C(C#N)c3ccc(OC)c(OC)c3)C(c3ccccc3)C2)cc1 (stereo not drawn)	-172*
O=C(Nc1ccccc1)[C@@H]1[C@@H]2C(=O)N(c3ccc(F)cc3)C(=O)[C@@H]2[C@H]2C=CC=NN21	-68*
C/C(=N\Nc1ccc(C(=O)O)cc1)c1ccc(Cl)s1	-87*
COC(=O)c1ccc2c(=O)[nH]c(CSc3nc(C)cs3)nc2c1	-94*
Cc1ccc2nc(/N=C(\N)NC(=O)NC3CCCCC3)nc(C)c2c1	-149*
CCc1c(C)nc2cc(-c3ccc(OC)cc3)[nH]n2c1=O	-156*
CSc1ccccc1NC(=O)COc1ccccc1Cl	-65*
COc1ccc(OC(=O)c2cnn(-c3ccccc3)c2C)cc1	-222*
CC(C)(C)c1ccc(C(=O)Nc2ccc(F)cc2)s1	-140*
CC(=O)Nc1ccc(-c2nnc(SCC(=O)Nc3ccc4c(c3)oc3ccccc34)n2C)cc1	-92*
C(=C\c1ccccc1)/CSc1ccccn1	-187*
Cc1cnc(C(=O)Nc2ccc(F)c(F)c2)cn1	-133*
CC(=O)Nc1sc(N/N=C/c2ccc(N(C)C)cc2)nc1-c1ccc(C)cc1	-68*
O=C(Nc1nc2c(Cl)ccc(Cl)c2s1)c1ccco1	-184*
N#C/C(=C/c1ccc(N2CCCCC2)cc1)c1cccc(F)c1	-135*
SMILES	aSyn 5UTR act
O=c1c2sc(-c3ccccc3)cc2nc2n1CCC2	82
CCn1nc(C)c(/C=N/NC(=O)c2ccoc2C)c1C	-112*
CC(=O)Nc1ccc2c(c1)ncn2-c1ccccc1	-110*
Cc1ccnc(Nc2nc(-c3ccc(O)c(O)c3)cs2)c1	-148*
COc1ccc(NC(=O)c2ccc(Br)o2)cc1	-159*
COc1ccc(OC)c2c1C(=O)C(Cl)=C(Cl)C2=O	-89*
Cc1cccc2c1OCC/C2=N\NC(=O)COc1ccccc1	-86*
Fc1cccc(F)c1/C=N/Nc1ccccn1	-230*
O=C(COC(=O)c1ccccc1-n1cnnn1)c1ccc(F)cc1	-145*
N/C(=N\OC(=O)c1cc(Cl)ccc1Cl)c1ccccn1	-122*
O=C(N/N=C/C(Br)=C/c1ccccc1)c1cnccn1	-110*
CCOC(=O)CSc1nc2ccc(C)cc2cc1C#N	-172*
Oc1csc(Cc2nc(-c3ccccc3F)cs2)n1	-169*
CC(=O)Nc1ccc(-c2cn3c(n2)SCC3)cc1	-83*
Cc1ccsc1/C=N/NC(=O)c1ccc2ccccc2c1	-216*
c1cnc(SCCOc2cccc3ccccc23)nc1	-186*
CN(Cc1nccs1)C(=O)c1ccc2nc(Cc3ccccc3F)oc2c1	-131*
Cc1cccc(Oc2nc(-c3ccccn3)nc3ccccc23)c1	-111*
COc1cccc(NCc2cc(=O)oc3cc(-c4ccccc4)c(O)cc23)c1	-128*
O=C(CCl)Nc1ccccc1C(=O)Nc1ccc2c(c1)OCO2	-87*
